A selection: hits, their analogues and other compounds. The true share with any hit is near 2.2%.
aSyn 5UTR inh: 5' untranslated region of α-synuclein, MLPCN primary screen; hit rate 0.82% among 300,000; AID 1813; inhibition, % (tested at 7.5 µM); alpha-synuclein 5'UTR reporter, inhibitor activity; in the data active = inhibition above about 60%; inconclusive = no clear call, values can overlap the other calls;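 also: H4 neuroglioblastoma cells stably carrying SNCA 5'UTR luciferase fusion; 0% = DMSO wells and 100% = positive control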
BaF3 parental: parental Ba/F3 viability inhibition as JAK2V617F counter-screen | CellTiter-Glo ATP luminescence | AID 1486 | inhibition, % at 5.6 µM | hit rate 1.1% among 220,000;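 active = inhibition above a per-campaign cutoff, the mean inhibition of all tested compounds plus 3 SD, cut at about 27% in these data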;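 also: 0% = DMSO wells and 100% = JAK Inhibitor I control wells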
Ba/F3 V617F tox: lowers viability of Ba/F3 cells expressing EpoR and JAK2V617F; hit rate 1.1% among 220,000; inhibition, % at 5.6 µM; ATP luminescence;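 active = inhibition above the campaign mean plus 3 SD over all tested compounds, cut at about 24% in these data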;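 also: cytokine-independent growth of Ba/F3 cells driven by EpoR plus mutant JAK2; 0% = DMSO-treated cells and 100% = JAK inhibitor I control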
APP 5UTR inh: APP translation inhibition | SH-SY5Y APP 5'UTR-luciferase reporter, luminescence | inhibition, % at 2 µM | hit rate 0.82% among 190,000 | AID 1285;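 active = inhibition above a set limit, derived from the sample mean plus 3 SD, cut at about 45% in these data; inconclusive = one replicate passes the limit while the other fails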
IEC-6 cytotox: IEC-6 cytotoxicity, counter-screen for KLF5 inhibitors; luminescence viability; inhibition, % at 5 µM; hit rate 0.78% among 290,000; in the data active = inhibition above about 22%;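 also: 0% = plate median of test compound wells and 100% = cytotoxic reference compound wells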
KLF5 inhibitor: suppresses KLF5 promoter-driven expression; DLD-1 KLF5 promoter-luciferase reporter, luminescence; inhibition, % at 5 µM; hit rate 0.23% among 290,000;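 active = inhibition above a per-plate limit of that plate's mean compound inhibition plus 3 SD, cut at about 60% in these data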;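 also: 0% = DMSO wells and 100% = LY294002 at 200 µM; higher means less KLF5 promoter-driven luciferase light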
Numbers without * were called inactive; ? = inconclusive; . = not tested or not shown.

SMILES	aSyn 5UTR inh	BaF3 parental	Ba/F3 V617F tox	APP 5UTR inh	IEC-6 cytotox	KLF5 inhibitor
COc1ccc(CNc2ncnc3c2[nH]c2ccccc23)cc1	3	1	1	.	10	-31
CC[n+]1c(/C=C/N(C)c2ccccc2)oc2ccccc21	-13	72*	86*	2	20	6
CCOc1ccc(OCc2cccc(C(=O)N3CCOCC3)c2)cc1	102*	5	2	48*	-5	35
Clc1ccc(-c2cn(-c3ccccc3)c3[n+]2CCS3)cc1	-21	78*	54*	-12	-2	-17
COc1cc(C2C(C#N)=C(N)Oc3cc4c(cc32)OCO4)cc(OC)c1OC (centres undefined)	111*	89*	93*	93*	85*	86*
COc1cccc2c1C(=O)c1c(O)c3c(c(O)c1C2=O)C[C@@](O)(C(=O)CO)C[C@@H]3O[C@H]1C[C@H](N)[C@H](O)[C@H](C)O1	109*	101*	102*	95*	94*	42
COc1ccc(/C=C/c2cc(C(=O)O)c3ccccc3n2)cc1	81*	3	-1	.	-4	3
CCOc1ccccc1/C=N/Nc1ccnc(=O)[nH]1	-10	.	.	.	2	-14
CC(c1ccco1)N(C(=O)c1ccc(Cl)c([N+](=O)[O-])c1)c1ccccn1 (centres undefined)	-23	.	.	.	-3	-20
COC1CCCN(Cc2cn(C)nc2-c2ccc(Oc3ccccc3)cc2)C1 (centres undefined)	6	7	4	12	4	16
CC(=NCCc1c(C)[nH]c2ccc(OC(F)(F)F)cc12)C1=C(O)CC(c2ccccc2)CC1=O (centres undefined)	24	2	-5	23	-5	-35
c1ccc(-c2cn3nc(-c4ccccc4)sc3n2)cc1	101*	.	.	.	.	.
CN(C)CCCN(Cc1ccccc1)C(=S)Nc1ccc(F)c(Cl)c1	-21	29*	33*	-12	-2	-32
COc1ccc(CN2CC[C@@H](N3CCOCC3)[C@H](O)C2)cc1F	17	.	.	.	-1	-36
CCCCc1c(C)c(C#N)c2nc3ccccc3n2c1Cl	109*	4	-5	82*	3	-16
CCCCc1ccc(-c2ccc(C)cc2O)nc1	84*	3	2	-203	-1	-76
O=C(NCc1cccnc1)c1ccc([N+](=O)[O-])cc1	10	6	1	-2	-3	-17
CCn1c2ccccc2c2cc(NC(=O)COc3ccc(OC)cc3)ccc21	15	4	-1	3	5	-37
Cc1ccc(O)c(/C=N/NC(=O)c2[nH]ncc2Br)c1	-113	6	-1	2	4	-52
Cc1ccc2nc(C)c(C(=O)NN=C3CCN(C)CC3)n2c1	24	7	9	68*	19	38
C=CCNc1nc2c(c(=O)n(C)c(=O)n2C)n1Cc1ccc(F)cc1	6	40*	40*	1	-1	-40
O=C(N/N=C/c1ccc(Br)s1)c1c[nH]c2ccccc12	-152	4	2	-64	-3	-42
COc1ccc2[nH]c(C)c(CCN(Cc3cccs3)C(=S)Nc3ccc(F)cc3)c2c1	-10	50*	46*	8	1	-9
CCOC(=O)c1c(C)nn(-c2ccc(NC(=O)/C=C/C(=O)O)cc2)c1C	92*	-2	-1	.	5	48
CCC(=O)OCCNc1cc(Sc2nccn2C)c2nonc2c1[N+](=O)[O-]	16	1	-2	60*	-5	-20
SMILES	aSyn 5UTR inh	BaF3 parental	Ba/F3 V617F tox	APP 5UTR inh	IEC-6 cytotox	KLF5 inhibitor
O=C(Cn1nnc(-c2ccc(Cl)cc2)n1)NC1CC2CCC1C2 (centres undefined)	9	94*	-3	-2	4	4
COc1ccc(CCNC(=S)N2CCN(S(=O)(=O)c3ccccc3F)CC2)cc1	12	.	.	.	-11	-39
COc1ccc(/C=N/OC(=O)Nc2ccccc2OC)cc1	-28	9	10	-92	35*	-66
C/C(=N\NC(=O)c1c(Br)c(C)nn1C)c1cccc(NC(=O)C2CCC2)c1	-37	5	3	-8	4	-41
CC(C)c1ccc2c(c1)C(N1CCNCC1)Cc1ccc(F)cc1S2 (centres undefined)	75*	.	.	.	.	.
O=C(NCCc1ccncc1)c1ccc2nc(Cc3cccc(Cl)c3)oc2c1	-3	.	.	.	-9	-33
O=C(Nc1ccc(S(=O)(=O)N2CCCCC2)cc1)c1ccc(CN2CCc3ccccc3C2)cc1	16	34*	30*	15	12	48
CCN(CC(=O)Nc1cccc(S(=O)(=O)N2CCOCC2)c1)Cc1ccccc1	9	.	.	.	.	.
